Results on seven sequences are retold here after paper PMC11006913.

Common to all, as to assay: PBM; 200 nM protein, PBS
Details in all cases: dsDNA, one strand shown

The target in experiment [1] is HOXB4 (Homo sapiens, UniProt P17483 148-234).
The target of experiment [2] is T1, VENTX (Homo sapiens, UniProt O95231 78-163, R121Q).
T1 sequence: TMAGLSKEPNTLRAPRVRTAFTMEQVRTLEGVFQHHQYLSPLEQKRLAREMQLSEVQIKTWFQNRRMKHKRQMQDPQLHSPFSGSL

Experiment [3] deals with HOXA4 (Homo sapiens, UniProt Q00056 201-287, W262R).
HOXA4 (Homo sapiens, UniProt Q00056 201-287, W262R), sequence (Q00056 201-287 W262R): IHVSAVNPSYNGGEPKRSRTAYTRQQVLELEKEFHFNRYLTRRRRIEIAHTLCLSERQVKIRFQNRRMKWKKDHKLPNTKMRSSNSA
Experiment [4] has as its target T2, VENTX (Homo sapiens, UniProt O95231 78-163).
T2 sequence: T1 sequence with Q44R

Experiment [5] concerns the target T3, VENTX (Homo sapiens, UniProt O95231 78-163, Y115F).
T3 sequence: T1 sequence with Y38F, Q44R

In experiment [6] the target is HOXA2 (Homo sapiens, UniProt O43364 129-215, R185T).
HOXA2 (Homo sapiens, UniProt O43364 129-215, R185T), sequence (O43364 129-215 R185T): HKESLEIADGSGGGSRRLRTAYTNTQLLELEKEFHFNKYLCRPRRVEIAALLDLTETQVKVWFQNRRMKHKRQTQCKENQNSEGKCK
The target in experiment [7] is HOXA4 (Homo sapiens, UniProt Q00056 201-287, R217L).
HOXA4 (Homo sapiens, UniProt Q00056 201-287, R217L), sequence (Q00056 201-287 R217L): as the sequence (Q00056 201-287 W262R) above, with R17L, R62W counted along it
Experiment [8] has as its target HOXB4 (Homo sapiens, UniProt P17483 148-234, V174I).
The target of experiment [9] is HOXA2 (Homo sapiens, UniProt O43364 129-215, R185K).
HOXA2 (Homo sapiens, UniProt O43364 129-215, R185K), sequence (O43364 129-215 R185K): as the sequence (O43364 129-215 R185T) above, with T57K counted along it
The target of experiment [10] is HOXA4 (Homo sapiens, UniProt Q00056 201-287).
HOXA4 (Homo sapiens, UniProt Q00056 201-287), sequence (Q00056 201-287): as the sequence (Q00056 201-287 W262R) above, with R62W counted along it
Experiment [11] concerns the target VAX1 (Homo sapiens, UniProt Q5SQQ9 86-172).
The target in experiment [12] is VAX1 (Homo sapiens, UniProt Q5SQQ9 86-172, T142I).
VAX1 (Homo sapiens, UniProt Q5SQQ9 86-172, T142I), sequence (Q5SQQ9 86-172 T142I): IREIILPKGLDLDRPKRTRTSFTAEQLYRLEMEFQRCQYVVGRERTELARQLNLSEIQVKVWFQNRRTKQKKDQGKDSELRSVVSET
In experiment [13] the target is HOXA2 (Homo sapiens, UniProt O43364 129-215, Y150S).
HOXA2 (Homo sapiens, UniProt O43364 129-215, Y150S), sequence (O43364 129-215 Y150S): as the sequence (O43364 129-215 R185T) above, with Y22S, T57R counted along it
The target in experiment [14] is HOXA4 (Homo sapiens, UniProt Q00056 201-287, W262F).
HOXA4 (Homo sapiens, UniProt Q00056 201-287, W262F), sequence (Q00056 201-287 W262F): as the sequence (Q00056 201-287 W262R) above, with R62F counted along it
For experiment [15], the target named is HOXA2 (Homo sapiens, UniProt O43364 129-215).
HOXA2 (Homo sapiens, UniProt O43364 129-215), sequence (O43364 129-215): as the sequence (O43364 129-215 R185T) above, with T57R counted along it
The target in experiment [16] is VAX1 (Homo sapiens, UniProt Q5SQQ9 86-172, K157R).
VAX1 (Homo sapiens, UniProt Q5SQQ9 86-172, K157R), sequence (Q5SQQ9 86-172 K157R): as the sequence (Q5SQQ9 86-172 T142I) above, with I57T, K72R counted along it
In experiment [17] the target is HOXA7 (Homo sapiens, UniProt P31268 116-202).
HOXA7 (Homo sapiens, UniProt P31268 116-202), sequence (P31268 116-202): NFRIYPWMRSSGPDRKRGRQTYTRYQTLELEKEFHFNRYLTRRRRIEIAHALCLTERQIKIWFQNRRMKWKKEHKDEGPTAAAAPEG
Experiment [18] concerns the target HOXB6 (Homo sapiens, UniProt P17509 132-218, K202E).
Experiment [19] concerns the target HOXA7 (Homo sapiens, UniProt P31268 116-202, W177C).
The target of experiment [20] is HOXB6 (Homo sapiens, UniProt P17509 132-218).
HOXB6 (Homo sapiens, UniProt P17509 132-218), sequence (P17509 132-218): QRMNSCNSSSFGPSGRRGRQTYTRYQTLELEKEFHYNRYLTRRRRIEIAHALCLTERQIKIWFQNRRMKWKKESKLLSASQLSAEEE

Substitutions are numbered along the chain they refer to.

HOXB6 (Homo sapiens, UniProt P17509 132-218, K202E), sequence (P17509 132-218 K202E): as the sequence (P17509 132-218) above, with K71E counted along it
HOXB4 (Homo sapiens, UniProt P17483 148-234), sequence (P17483 148-234): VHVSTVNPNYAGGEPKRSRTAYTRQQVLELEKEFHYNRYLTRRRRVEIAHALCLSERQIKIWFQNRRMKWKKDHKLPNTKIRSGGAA
VAX1 (Homo sapiens, UniProt Q5SQQ9 86-172), sequence (Q5SQQ9 86-172): as the sequence (Q5SQQ9 86-172 T142I) above, with I57T counted along it
HOXA7 (Homo sapiens, UniProt P31268 116-202, W177C), sequence (P31268 116-202 W177C): as the sequence (P31268 116-202) above, with W62C counted along it
HOXB4 (Homo sapiens, UniProt P17483 148-234, V174I), sequence (P17483 148-234 V174I): as the sequence (P17483 148-234) above, with V27I counted along it

On to GCTAATGA, for which the binding signal in the experiment with HOXB4 [1] was 13.3 upbm affinity estimate (log intensity, higher = more binding, comparable within an allelic series); with VENTX [2], 11.9 upbm affinity estimate (log intensity, higher = more binding, comparable within an allelic series); with HOXA4 [3], 10.5 upbm affinity estimate (log intensity, higher = more binding, comparable within an allelic series); with VENTX [4] it was 12.5 upbm affinity estimate (log intensity, higher = more binding, comparable within an allelic series); with VENTX [5] it was 11.9 upbm affinity estimate (log intensity, higher = more binding, comparable within an allelic series); with HOXA2 [6] it was 13.1 upbm affinity estimate (log intensity, higher = more binding, comparable within an allelic series). In addition, the binding signal with HOXA4 [7] was 12.1 upbm affinity estimate (log intensity, higher = more binding, comparable within an allelic series); with HOXB4 [8], 14 upbm affinity estimate (log intensity, higher = more binding, comparable within an allelic series); in the experiment with HOXA2 [9], 13.6 upbm affinity estimate (log intensity, higher = more binding, comparable within an allelic series); with HOXA4 [10], 13.9 upbm affinity estimate (log intensity, higher = more binding, comparable within an allelic series); in the experiment with VAX1 [11] it was 13.5 upbm affinity estimate (log intensity, higher = more binding, comparable within an allelic series); with VAX1 [12], 13.3 upbm affinity estimate (log intensity, higher = more binding, comparable within an allelic series). For the same sequence, the binding signal is 10.8 upbm affinity estimate (log intensity, higher = more binding, comparable within an allelic series) with HOXA2 [13]; 11.9 upbm affinity estimate (log intensity, higher = more binding, comparable within an allelic series) in the experiment with HOXA4 [14]; 12.8 upbm affinity estimate (log intensity, higher = more binding, comparable within an allelic series) with HOXA2 [15]; 13.4 upbm affinity estimate (log intensity, higher = more binding, comparable within an allelic series) in the experiment with VAX1 [16].

For ACTAATGG, the binding signal with HOXB4 [1] is 12.9 upbm affinity estimate (log intensity, higher = more binding, comparable within an allelic series); in the experiment with VENTX [2], 12.2 upbm affinity estimate (log intensity, higher = more binding, comparable within an allelic series); with HOXA4 [3] it was 10.5 upbm affinity estimate (log intensity, higher = more binding, comparable within an allelic series); with VENTX [4], 12.8 upbm affinity estimate (log intensity, higher = more binding, comparable within an allelic series); with VENTX [5] it was 11.9 upbm affinity estimate (log intensity, higher = more binding, comparable within an allelic series); with HOXA2 [6], 12.2 upbm affinity estimate (log intensity, higher = more binding, comparable within an allelic series). Further, the binding signal with HOXA4 [7] is 11.5 upbm affinity estimate (log intensity, higher = more binding, comparable within an allelic series); in the experiment with HOXB4 [8] it was 13.5 upbm affinity estimate (log intensity, higher = more binding, comparable within an allelic series); with HOXA2 [9], 13 upbm affinity estimate (log intensity, higher = more binding, comparable within an allelic series); with HOXA4 [10], 13.5 upbm affinity estimate (log intensity, higher = more binding, comparable within an allelic series); with VAX1 [11], 12.7 upbm affinity estimate (log intensity, higher = more binding, comparable within an allelic series); with VAX1 [12], 12.1 upbm affinity estimate (log intensity, higher = more binding, comparable within an allelic series). Further, the binding signal was 10.8 upbm affinity estimate (log intensity, higher = more binding, comparable within an allelic series) with HOXA2 [13]; 11.3 upbm affinity estimate (log intensity, higher = more binding, comparable within an allelic series) in the experiment with HOXA4 [14]; 12.1 upbm affinity estimate (log intensity, higher = more binding, comparable within an allelic series) with HOXA2 [15]; 12.3 upbm affinity estimate (log intensity, higher = more binding, comparable within an allelic series) with VAX1 [16].

Turning to ATCATTAA, the binding signal was 13.5 upbm affinity estimate (log intensity, higher = more binding, comparable within an allelic series) with HOXB4 [1]; 11.7 upbm affinity estimate (log intensity, higher = more binding, comparable within an allelic series) in the experiment with VENTX [2]; 10.9 upbm affinity estimate (log intensity, higher = more binding, comparable within an allelic series) in the experiment with HOXA4 [3]; 11.7 upbm affinity estimate (log intensity, higher = more binding, comparable within an allelic series) in the experiment with HOXA7 [17]; 11.7 upbm affinity estimate (log intensity, higher = more binding, comparable within an allelic series) with VENTX [5]; 10.2 upbm affinity estimate (log intensity, higher = more binding, comparable within an allelic series) in the experiment with HOXB6 [18]. The binding signal in the experiment with HOXA2 [6] was 13 upbm affinity estimate (log intensity, higher = more binding, comparable within an allelic series); in the experiment with HOXA4 [7] it was 12.9 upbm affinity estimate (log intensity, higher = more binding, comparable within an allelic series); in the experiment with HOXB4 [8], 14.2 upbm affinity estimate (log intensity, higher = more binding, comparable within an allelic series); with HOXA2 [9], 13.5 upbm affinity estimate (log intensity, higher = more binding, comparable within an allelic series); in the experiment with HOXA4 [10] it was 14.2 upbm affinity estimate (log intensity, higher = more binding, comparable within an allelic series); with VAX1 [11], 13.2 upbm affinity estimate (log intensity, higher = more binding, comparable within an allelic series). The binding signal in the experiment with VAX1 [12] was 13.2 upbm affinity estimate (log intensity, higher = more binding, comparable within an allelic series); with HOXA2 [13] it was 10.9 upbm affinity estimate (log intensity, higher = more binding, comparable within an allelic series); with HOXA7 [19] it was 8.9 upbm affinity estimate (log intensity, higher = more binding, comparable within an allelic series); with HOXA4 [14], 12.5 upbm affinity estimate (log intensity, higher = more binding, comparable within an allelic series); in the experiment with HOXA2 [15], 12.7 upbm affinity estimate (log intensity, higher = more binding, comparable within an allelic series); with VAX1 [16], 13 upbm affinity estimate (log intensity, higher = more binding, comparable within an allelic series). The binding signal in the experiment with HOXB6 [20] was 12 upbm affinity estimate (log intensity, higher = more binding, comparable within an allelic series).

As for TCATTAAA, the binding signal was 13.1 upbm affinity estimate (log intensity, higher = more binding, comparable within an allelic series) with HOXB4 [1]; 10.8 upbm affinity estimate (log intensity, higher = more binding, comparable within an allelic series) in the experiment with HOXA4 [3]; 11.6 upbm affinity estimate (log intensity, higher = more binding, comparable within an allelic series) with HOXA7 [17]; 10.1 upbm affinity estimate (log intensity, higher = more binding, comparable within an allelic series) with HOXB6 [18]; 12.5 upbm affinity estimate (log intensity, higher = more binding, comparable within an allelic series) with HOXA2 [6]; 12.5 upbm affinity estimate (log intensity, higher = more binding, comparable within an allelic series) with HOXA4 [7]. Further, the binding signal with HOXB4 [8] was 13.8 upbm affinity estimate (log intensity, higher = more binding, comparable within an allelic series); with HOXA2 [9] it was 13.1 upbm affinity estimate (log intensity, higher = more binding, comparable within an allelic series); with HOXA4 [10], 13.9 upbm affinity estimate (log intensity, higher = more binding, comparable within an allelic series); with VAX1 [11], 13 upbm affinity estimate (log intensity, higher = more binding, comparable within an allelic series); with VAX1 [12] it was 13 upbm affinity estimate (log intensity, higher = more binding, comparable within an allelic series); with HOXA2 [13] it was 10.9 upbm affinity estimate (log intensity, higher = more binding, comparable within an allelic series). The binding signal in the experiment with HOXA7 [19] was 9 upbm affinity estimate (log intensity, higher = more binding, comparable within an allelic series); in the experiment with HOXA4 [14], 11.9 upbm affinity estimate (log intensity, higher = more binding, comparable within an allelic series); in the experiment with HOXA2 [15] it was 12.3 upbm affinity estimate (log intensity, higher = more binding, comparable within an allelic series); with VAX1 [16], 12.9 upbm affinity estimate (log intensity, higher = more binding, comparable within an allelic series); with HOXB6 [20], 11.9 upbm affinity estimate (log intensity, higher = more binding, comparable within an allelic series).

In the case of GCCGCCGC, the binding signal was 7.18 upbm affinity estimate (log intensity, higher = more binding, comparable within an allelic series) in the experiment with HOXB4 [1]; 7.93 upbm affinity estimate (log intensity, higher = more binding, comparable within an allelic series) in the experiment with VENTX [2]; 9.6 upbm affinity estimate (log intensity, higher = more binding, comparable within an allelic series) with HOXA4 [3]; 7.88 upbm affinity estimate (log intensity, higher = more binding, comparable within an allelic series) with VENTX [4]; 7.83 upbm affinity estimate (log intensity, higher = more binding, comparable within an allelic series) in the experiment with VENTX [5]; 6.96 upbm affinity estimate (log intensity, higher = more binding, comparable within an allelic series) with HOXA2 [6]. Moreover, the binding signal with HOXA4 [7] was 9.61 upbm affinity estimate (log intensity, higher = more binding, comparable within an allelic series); in the experiment with HOXB4 [8] it was 7.39 upbm affinity estimate (log intensity, higher = more binding, comparable within an allelic series); with HOXA2 [9], 9.77 upbm affinity estimate (log intensity, higher = more binding, comparable within an allelic series); with HOXA4 [10] it was 9.67 upbm affinity estimate (log intensity, higher = more binding, comparable within an allelic series); with HOXA2 [13], 10.3 upbm affinity estimate (log intensity, higher = more binding, comparable within an allelic series); in the experiment with HOXA4 [14], 9.69 upbm affinity estimate (log intensity, higher = more binding, comparable within an allelic series). In the experiment with HOXA2 [15], the binding signal was 6.9 upbm affinity estimate (log intensity, higher = more binding, comparable within an allelic series).

As to CCGCCTAG, the binding signal with HOXB4 [1] was 7.58 upbm affinity estimate (log intensity, higher = more binding, comparable within an allelic series); in the experiment with HOXB4 [8], 7.95 upbm affinity estimate (log intensity, higher = more binding, comparable within an allelic series).

Take GGTCATTA: the binding signal in the experiment with HOXB4 [1] was 13.3 upbm affinity estimate (log intensity, higher = more binding, comparable within an allelic series); in the experiment with VENTX [2] it was 11.8 upbm affinity estimate (log intensity, higher = more binding, comparable within an allelic series); in the experiment with HOXA4 [3], 10.6 upbm affinity estimate (log intensity, higher = more binding, comparable within an allelic series); with VENTX [4], 12.4 upbm affinity estimate (log intensity, higher = more binding, comparable within an allelic series); with HOXA7 [17], 11.8 upbm affinity estimate (log intensity, higher = more binding, comparable within an allelic series); with VENTX [5] it was 11.8 upbm affinity estimate (log intensity, higher = more binding, comparable within an allelic series). The binding signal with HOXB6 [18] was 9.99 upbm affinity estimate (log intensity, higher = more binding, comparable within an allelic series); in the experiment with HOXA2 [6], 13 upbm affinity estimate (log intensity, higher = more binding, comparable within an allelic series); with HOXA4 [7], 12.5 upbm affinity estimate (log intensity, higher = more binding, comparable within an allelic series); with HOXB4 [8], 14 upbm affinity estimate (log intensity, higher = more binding, comparable within an allelic series); with HOXA2 [9] it was 13.7 upbm affinity estimate (log intensity, higher = more binding, comparable within an allelic series); with HOXA4 [10], 13.9 upbm affinity estimate (log intensity, higher = more binding, comparable within an allelic series). For the same sequence, the binding signal in the experiment with VAX1 [11] is 13.6 upbm affinity estimate (log intensity, higher = more binding, comparable within an allelic series); with VAX1 [12], 13.5 upbm affinity estimate (log intensity, higher = more binding, comparable within an allelic series); in the experiment with HOXA2 [13] it was 10.9 upbm affinity estimate (log intensity, higher = more binding, comparable within an allelic series); with HOXA7 [19], 8.85 upbm affinity estimate (log intensity, higher = more binding, comparable within an allelic series); with HOXA4 [14], 11.9 upbm affinity estimate (log intensity, higher = more binding, comparable within an allelic series); in the experiment with HOXA2 [15] it was 12.8 upbm affinity estimate (log intensity, higher = more binding, comparable within an allelic series). Besides, the binding signal in the experiment with VAX1 [16] is 13.6 upbm affinity estimate (log intensity, higher = more binding, comparable within an allelic series); with HOXB6 [20], 12.1 upbm affinity estimate (log intensity, higher = more binding, comparable within an allelic series).
